The results in this text go back to PubChem BioAssay (Tox21).

Inconclusive results are not listed. Activity calls are given as the source filed them. Unless noted, calls come from the whole dose curve; as a rule, active = well fitted curve in the direction sought with a large enough effect in the repeat runs; inconclusive = weak or mixed curves; inactive = no such curve, though single readings can be large; an effect the other way counts as inactive or inconclusive.

Assay [1] in a line: qHTS assay to identify aromatase inhibitors - cell viability counter screen (AID 743084).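 Note: cells stimulated with testosterone during compound exposure; nearly all actives have a fitted effect of over 55% in size.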 In general terms: qHTS replaces the single test concentration by a dilution series.
For assay [2], the target named is Aryl hydrocarbon receptor (Homo sapiens) (UniProt P35869). Briefly: qHTS assay to identify small molecule that activate the aryl hydrocarbon receptor (AhR) signaling pathway (AID 743085).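 For activation: HG2L7.5c1 human HepG2 liver cells with stably integrated DRE-driven firefly reporter; series mostly up to about 70 µM.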 Note: nearly all actives have a fitted effect of over 15% in size. Note: potency is the fitted concentration of half-maximal effect. The gist of the method: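 Luminescence (ONE-Glo) from a dioxin-responsive-element luciferase reporter in HG2L7.5c1 HepG2 cells after 24 hr compound exposure at 37C; viability measured by CellTiter-Fluor fluorescence beforehand.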

The nature of assay [3]: qHTS assay to identify small molecule that activate the aryl hydrocarbon receptor (AhR) signaling pathway - cell viability counter screen (AID 743086).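 Note: HepG2 liver cells carrying the AhR DRE luciferase reporter; series mostly up to about 70 µM; nearly all actives have a fitted effect of over 45% in size.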 An outline of the steps:
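Cytotoxicity counter screen: CellTiter-Fluor signal (30 min, 37 C) in 4000 HepG2 cells/well carrying the DRE-luciferase reporter, following 24 h compound exposure at 37 C.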

Assay [4] deals with Peroxisome proliferator-activated receptor gamma (Homo sapiens) (UniProt P37231). Nature of the assay: qHTS assay to identify small molecule agonists of the peroxisome proliferator-activated receptor gamma (PPARg) signaling pathway (AID 743094; active = well fitted activation curve with a large enough effect in the signal ratio in the repeat runs, not every such curve was filed as active; the % refers to the signal ratio). An outline of the steps: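 GeneBLAzer PPARg UAS-bla HEK293H cells were plated, rested 5 h, then exposed to compounds for 17 h at 37C. Beta-lactamase activity was read by LiveBLAzer B/G FRET substrate fluorescence after 1 h at room temperature.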

Assay [5] is described as follows: qHTS assay to identify small molecule antagonists of the peroxisome proliferator-activated receptor gamma (PPARg) signaling pathway - cell viability counter screen (AID 743194). Note: nearly all actives have a fitted effect of over 55% in size. The gist of the method:
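Viability was measured as CellTiter-Glo luminescence in GeneBLAzer PPARg UAS-bla HEK293H cells. These cells had been exposed 17 h at 37 C to compounds together with rosiglitazone at 50 nM final, with the beta-lactamase readout taken in the same wells.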

Assay [6] in a line: qHTS assay for small molecule agonists of the antioxidant response element (ARE) signaling pathway - cell viability counter screen (AID 743203; calls by dose curve; note: nearly all actives have a fitted effect of over 55% in size). An outline of the steps: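 ARE-bla HepG2 cells were plated, rested 5 h at 37C/5% CO2, then exposed to compounds in DMSO for 16 h. Viability was read as CellTiter-Glo luminescence after 30 min at room temperature, in the same wells as the ARE screen.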

Assay [7] can be described thus: qHTS assay for small molecule activators of the heat shock response signaling pathway - cell viability counter screen (AID 743209). Note: nearly all actives have a fitted effect of over 50% in size. The gist of the method: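 HSE-bla HeLa cells plated overnight, then exposed to Tox21 compounds (23 nL in DMSO) for 5 h at 37 C. After the bla reporter read, CellTiter-Glo was added in the same wells and luminescence read after 30 min at room temperature.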

Assay [8] addresses Peroxisome proliferator-activated receptor gamma (Homo sapiens) (UniProt P37231). Nature of the assay: qHTS assay to identify small molecule antagonists of the peroxisome proliferator-activated receptor gamma (PPARg) signaling pathway (AID 743191; calls by dose curve; note: series mostly up to about 63 µM; nearly all actives have a fitted effect of over 30% in size). An outline of the steps:
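Beta-lactamase reporter under UAS control in HEK293H PPARg-bla cells; compound treatment 17 h at 37C. Read-out: fluorescence intensity after 1 h room-temperature incubation with LiveBLAzer B/G FRET substrate.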

Assay [9] can be described thus: qHTS assay for small molecule activators of the heat shock response signaling pathway (AID 743210; active = well fitted activation curve with a large enough effect in the signal ratio in the repeat runs, with a control signal flat, not every such curve was filed as active; the % refers to the signal ratio;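 note: HeLa cells with beta-lactamase reporter driven by heat shock elements; series mostly up to about 63 µM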). An outline of the steps:
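HeLa HSE-bla cells, overnight plating; cpd in DMSO 5 h, 37 C; LiveBLAzer B/G FRET substrate 2.5 h RT; fluorescence intensity read.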

The nature of assay [10]: qHTS assay for small molecule agonists of the antioxidant response element (ARE) signaling pathway (AID 743202; active = well fitted activation curve with a large enough effect in the signal ratio in the repeat runs, not every such curve was filed as active; the % refers to the signal ratio). An outline of the steps:
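Quantitative high-throughput format in HepG2 cells bearing an integrated ARE-beta-lactamase reporter. Compound exposure lasted 16 h at 37 C, and fluorescence was read 2 h after adding LiveBLAzer B/G substrate at room temperature.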

Aryl hydrocarbon receptor (Homo sapiens), sequence (P35869 whole entry, looked up): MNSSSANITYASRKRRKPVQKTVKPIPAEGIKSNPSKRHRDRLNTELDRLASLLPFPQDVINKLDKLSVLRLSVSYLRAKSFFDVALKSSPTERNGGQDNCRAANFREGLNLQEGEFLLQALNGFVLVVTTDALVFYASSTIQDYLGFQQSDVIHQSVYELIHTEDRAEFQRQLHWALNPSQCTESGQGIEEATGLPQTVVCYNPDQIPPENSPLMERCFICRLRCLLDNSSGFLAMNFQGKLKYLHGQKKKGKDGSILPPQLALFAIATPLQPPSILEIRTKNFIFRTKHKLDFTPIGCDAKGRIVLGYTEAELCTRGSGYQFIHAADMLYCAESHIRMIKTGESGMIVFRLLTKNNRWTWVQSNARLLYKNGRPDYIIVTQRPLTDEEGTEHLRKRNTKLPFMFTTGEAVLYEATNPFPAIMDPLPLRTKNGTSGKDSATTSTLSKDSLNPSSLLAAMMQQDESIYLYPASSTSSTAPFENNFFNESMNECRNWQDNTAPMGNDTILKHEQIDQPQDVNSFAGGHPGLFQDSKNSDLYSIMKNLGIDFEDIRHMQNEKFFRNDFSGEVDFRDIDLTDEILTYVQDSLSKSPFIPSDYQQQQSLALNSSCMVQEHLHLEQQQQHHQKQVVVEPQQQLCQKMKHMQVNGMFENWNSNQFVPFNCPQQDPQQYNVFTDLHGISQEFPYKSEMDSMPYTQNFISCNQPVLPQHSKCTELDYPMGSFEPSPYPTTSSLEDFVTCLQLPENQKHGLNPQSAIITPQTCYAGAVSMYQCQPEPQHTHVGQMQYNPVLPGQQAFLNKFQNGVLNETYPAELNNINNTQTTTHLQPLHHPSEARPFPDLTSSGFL
Peroxisome proliferator-activated receptor gamma (Homo sapiens), sequence (P37231 whole entry, looked up): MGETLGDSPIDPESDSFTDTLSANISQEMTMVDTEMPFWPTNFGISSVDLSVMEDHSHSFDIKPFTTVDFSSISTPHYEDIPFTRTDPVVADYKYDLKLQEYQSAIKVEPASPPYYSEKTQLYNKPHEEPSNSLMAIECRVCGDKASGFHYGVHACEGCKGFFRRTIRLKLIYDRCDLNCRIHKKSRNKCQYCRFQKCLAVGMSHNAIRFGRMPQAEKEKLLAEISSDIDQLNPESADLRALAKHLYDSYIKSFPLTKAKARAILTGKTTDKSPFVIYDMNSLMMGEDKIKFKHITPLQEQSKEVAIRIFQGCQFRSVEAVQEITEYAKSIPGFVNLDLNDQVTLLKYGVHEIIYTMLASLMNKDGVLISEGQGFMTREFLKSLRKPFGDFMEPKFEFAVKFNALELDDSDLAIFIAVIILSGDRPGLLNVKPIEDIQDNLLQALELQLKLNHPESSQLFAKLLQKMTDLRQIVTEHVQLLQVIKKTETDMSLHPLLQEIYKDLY

For `O=C1CCCCC1C1CCCCC1` (configuration not stated), the Potency result in assay [1], in [2], in assay [4], in assay [5] and in assay [6] was “inactive” throughout. In addition, the molecule was classed as inactive in assay [3] and in assay [7].

Turning to `CN1CCN(c2c(F)cc3c(=O)c(C(=O)O)cn(CCF)c3c2F)CC1`, the Potency entry in assay [1], in [2], in assay [8], in assay [5], in [6] and in assay [9] was “inactive” throughout. Further, the result in [3] and in assay [7] was inactive.

In the case of `CCOC(=O)C(Br)c1ccccc1` (configuration not stated), the Potency result in [1], in [2], in assay [4], in [5], in [6] and in assay [9] was “inactive” each time. Also, the molecule was classed as inactive in [3] and in assay [7].

Regarding `COc1ccc(Nc2ccc(OC)cc2)cc1`, the Potency entry in [1], in [2], in [4], in assay [5], in assay [6] and in [9] was “inactive” each time. The call in assay [3] and in assay [7] was inactive.

Take `CCC1(C)NC(=O)NC1=O` (configuration not stated): the Potency result in assay [1], in assay [2], in assay [4], in assay [5] and in assay [6] was “inactive” throughout. The outcome in assay [3] and in assay [7] was inactive.

As for `Cc1c(-c2ccccc2)oc2c(C(=O)OCCN3CCCCC3)cccc2c1=O`, the Potency result in assay [1], in [2], in assay [4], in [5], in assay [6] and in [9] was “inactive” in each case. The outcome in assay [3] and in assay [7] was inactive.

Take `COc1cc(C)ccc1C(C)C`: the Potency result in [1], in assay [2], in assay [8], in assay [5], in [10] and in assay [6] was “inactive” each time. The call in assay [3] and in [7] was inactive.

In the case of `CCCCCCCOC(=O)CCC`, the Potency entry in assay [1], in assay [2], in assay [4], in assay [5] and in assay [6] was “inactive” each time. The molecule was called inactive in [3] and in [7].

For `C[C@@H]1CN(c2c(F)c(F)c3c(=O)c(C(=O)O)cn(C4CC4)c3c2F)C[C@H](C)N1`, the Potency result in [1], in [2], in assay [8], in [5], in assay [6] and in assay [9] was “inactive” throughout. In addition, the molecule was called inactive in assay [3] and in assay [7].

`O=C1CCC(C2CCCCC2)CC1`: the Potency result in assay [1], in assay [2], in assay [4], in assay [6] and in [9] was “inactive” throughout. In addition, the molecule was classed as inactive in [3].

On to `O=C(O)[C@@H]1CSCN1`, for which the Potency result in [1], in assay [2], in [4], in assay [10], in assay [6] and in assay [9] was “inactive” throughout. In addition, the call in assay [3] was inactive.

As for `O=C1CCCCCCCCCCC(=O)OCCO1`, the Potency result in assay [1], in assay [2], in assay [8], in assay [10], in assay [6] and in [9] was “inactive” throughout. The molecule was classed as inactive in [3].

For the molecule `O=C1N(c2ccccc2)c2ccccc2C1(Cc1ccncc1)Cc1ccncc1`, the Potency entry in assay [1], in [2], in assay [8], in assay [5] and in assay [6] was “inactive” in each case. Further, the molecule was called inactive in assay [3] and in assay [7].

For `OCc1c2ccccc2cc2ccccc12`, the Potency entry in assay [1], in assay [2], in assay [4], in assay [5] and in assay [6] was “inactive” each time. For the same molecule, the result in [3] and in [7] was inactive.

For `CO[C@@]1(NC(=O)CSCC#N)C(=O)N2C(C(=O)O)=C(CSc3nnnn3C)CS[C@@H]21`, the Potency result in assay [1], in assay [2], in [8], in assay [5] and in assay [6] was “inactive” in each case. Further, the outcome in assay [3] and in assay [7] was inactive.

For `CC(=O)OC(C)OC(C)=O`, the Potency entry in assay [1], in assay [2], in assay [4], in [5], in [6] and in [9] was “inactive” throughout. Further, the call in assay [3] and in assay [7] was inactive.

For the molecule `CC(C)OC(C)C`, the Potency result in assay [1], in [2], in [4], in assay [5], in assay [6] and in assay [9] was “inactive” in each case. The molecule was called inactive in assay [3] and in assay [7].

Regarding `CCCCNCCCC`, the Potency result in assay [1], in assay [2], in assay [8], in [5], in [10] and in assay [6] was “inactive” in each case. Moreover, in [9], the Potency entry was “inactive”. Further, the molecule was called inactive in [3] and in assay [7].

Regarding `COc1ccccc1N1CCN(CCCNc2cc(=O)n(C)c(=O)n2C)CC1`, the Potency result in [1], in assay [2], in assay [4], in assay [5], in assay [6] and in [9] was “inactive” throughout. For the same molecule, the result in assay [3] and in [7] was inactive.

Take `CCOC(=O)c1ccccc1O`: the Potency result in assay [1], in assay [2], in assay [4], in assay [5], in [6] and in assay [9] was “inactive” in each case. Besides, the call in [3] and in assay [7] was inactive.

Take `OCCN(CCO)CCN(CCO)CCO`: the Potency entry in [1], in assay [2], in assay [4], in assay [5], in assay [6] and in assay [9] was “inactive” throughout. For the same molecule, the call in assay [3] and in [7] was inactive.

Consider `CCOc1ccc(OCC)c(Cl)c1`, for which the Potency entry in assay [1], in assay [2], in assay [4], in assay [10] and in [6] was “inactive” in each case. In addition, the molecule was classed as inactive in assay [3].

As to `CCOc1ccc(NC(N)=O)cc1`, the Potency entry in assay [1], in assay [2], in assay [8], in assay [5], in assay [10] and in [6] was “inactive” each time. Besides, the outcome in assay [3] and in assay [7] was inactive.

On to `CS(=O)(=O)c1ccc([C@@H](O)[C@@H](CF)NC(=O)C(Cl)Cl)cc1`, for which the Potency result in assay [1], in [2], in [8], in assay [5], in assay [10] and in assay [6] was “inactive” throughout. Moreover, the Potency entry in assay [9] is “inactive”. The call in [3] and in assay [7] was inactive.

For `Nc1cccc(S(=O)(=O)O)c1`, the Potency result in assay [1], in [2], in assay [8], in assay [5], in assay [10] and in [6] was “inactive” in each case. In [9], the Potency result was “inactive”. The molecule was called inactive in assay [3] and in assay [7].

With `C=CC(C)(O)CC/C=C(\C)CCC=C(C)C` (configuration not stated), the Potency entry in assay [1], in assay [2], in assay [4], in [5], in assay [6] and in assay [9] was “inactive” each time. The result in assay [3] and in [7] was inactive.

Consider `C=CCc1cc(OC)c(O)c(C(=O)NCCO)c1`, for which the Potency entry in [1], in assay [2], in assay [4], in assay [6] and in assay [9] was “inactive” in each case. Also, the call in assay [3] and in assay [7] was inactive.

For `CCCCCCCCOC(=O)CCCCCCCCC(=O)OCCCCCCCC`, the Potency entry in assay [1], in [2], in assay [4], in [6] and in assay [9] was “inactive” in each case. For the same molecule, in assay [3], the call was inactive.

On to `COC(=O)C(C)O` (configuration not stated), for which the Potency result in [1], in assay [2], in assay [4], in assay [10], in [6] and in assay [9] was “inactive” throughout. Further, in assay [3], the molecule was classed as inactive.

On to `CCN(CC)CCNC(=O)COc1ccc(Cl)cc1`, for which the Potency entry in assay [1], in [2], in assay [4] and in [6] was “inactive” in each case. Besides, in assay [3], the molecule was classed as inactive.

Take `COc1cc2c(cc1N)oc1ccccc12`: the Potency result in assay [1], in [8] and in [6] was “inactive” throughout. In addition, the Potency in assay [2] is 31.3 µM (active). Further, the call in [3] and in assay [7] was inactive.

For `CC(C)NCC(O)COc1ccc(CCOCC2CC2)cc1` (configuration not stated), the Potency result in [1], in [2], in assay [10], in assay [6] and in assay [9] was “inactive” each time. In addition, the molecule was classed as inactive in [3] and in assay [7].
